Consider 51 molecules from PMC4336329 (PLoS ONE, 2015).

Structures are written as SMILES. The whole screen tested about 310,000 compounds, of which about 14,000 (4.5%) showed an effect of 50% or more. The effect is printed as a negative number. This is one part of a sample in which strong results are shown more often than they occur.
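Further: peak tail current of the secondary pulse compared with the same well before compound.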

Chain of human ether-à-go-go-related gene (hERG) potassium channel (Q12809 whole entry, looked up): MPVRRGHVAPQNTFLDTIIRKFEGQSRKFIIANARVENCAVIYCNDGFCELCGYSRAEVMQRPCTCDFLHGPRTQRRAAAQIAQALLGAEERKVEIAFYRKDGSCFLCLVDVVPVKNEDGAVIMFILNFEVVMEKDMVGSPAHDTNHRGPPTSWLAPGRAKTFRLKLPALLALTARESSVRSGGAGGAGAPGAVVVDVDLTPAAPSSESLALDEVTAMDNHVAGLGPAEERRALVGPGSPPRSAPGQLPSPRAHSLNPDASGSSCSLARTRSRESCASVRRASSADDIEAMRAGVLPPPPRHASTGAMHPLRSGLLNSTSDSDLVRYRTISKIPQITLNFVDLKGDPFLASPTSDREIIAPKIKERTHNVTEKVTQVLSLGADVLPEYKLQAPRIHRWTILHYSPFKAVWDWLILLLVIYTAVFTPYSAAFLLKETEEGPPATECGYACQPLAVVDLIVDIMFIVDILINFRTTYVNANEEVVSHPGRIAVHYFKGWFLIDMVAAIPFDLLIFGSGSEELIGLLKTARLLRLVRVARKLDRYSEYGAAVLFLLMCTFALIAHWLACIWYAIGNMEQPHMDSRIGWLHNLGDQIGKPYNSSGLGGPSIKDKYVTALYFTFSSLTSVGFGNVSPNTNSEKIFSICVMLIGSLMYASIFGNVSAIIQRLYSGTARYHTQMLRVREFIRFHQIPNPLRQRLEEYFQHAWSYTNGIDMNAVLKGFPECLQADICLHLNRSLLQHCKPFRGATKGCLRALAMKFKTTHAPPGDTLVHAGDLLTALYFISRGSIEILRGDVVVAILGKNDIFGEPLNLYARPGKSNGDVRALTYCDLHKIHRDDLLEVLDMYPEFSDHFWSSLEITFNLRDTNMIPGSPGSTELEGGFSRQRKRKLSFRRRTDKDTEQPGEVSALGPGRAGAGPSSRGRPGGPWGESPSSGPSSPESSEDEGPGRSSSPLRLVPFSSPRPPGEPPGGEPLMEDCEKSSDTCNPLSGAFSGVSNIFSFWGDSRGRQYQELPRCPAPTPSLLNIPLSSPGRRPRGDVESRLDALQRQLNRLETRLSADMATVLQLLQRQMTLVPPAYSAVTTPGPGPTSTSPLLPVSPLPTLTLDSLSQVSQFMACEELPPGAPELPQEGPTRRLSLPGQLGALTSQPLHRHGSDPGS

The assay addresses human ether-à-go-go-related gene (hERG) potassium channel (human, UniProt Q12809). The experiment in a line: primary screen, population patch clamp on CHO cells stably expressing hERG; higher = less effect of the substance.
For the molecule `O=C(Oc1c(Cl)cc(Cl)c2cccnc12)c1cccs1`, the “hERG current change (%, negative = inhibition) at 10uM” value was found to be 1.95%. The figure for `Cc1c(NC(=O)c2cc(-c3ccc(Cl)cc3)on2)c(=O)n(-c2ccccc2)n1C` is -55.1%. For the molecule `CCN(CC)CCCNC(=O)c1ccc(CS(=O)(=O)c2ccccc2OC)o1`, the “hERG current change (%, negative = inhibition) at 10uM” value came out at 16.3%. The figure for `CCCc1c(O)nc(SCc2ccccc2)[nH]c1=O` is 0.68%; for `N#CC(C#N)=NNc1ccc(S(=O)(=O)N2CCCC2)cc1` it is -17.8%; for `O=C(NCCCN1CCOCC1)c1sc2ccccc2c1Cl` it is -9.81%. The figure for `Cc1ccc(C(=O)N/C(=C/C=C\c2ccccc2)C(=O)NCc2ccco2)cc1` is -27.7%; for `c1ccc(CCNCCOc2ccccc2)cc1` it is -0.101%. In the case of `COc1nc(N=C(N)N)nc2c(C)cccc12` it was -2.93%; in that of `O=C(NC1CCN(Cc2ccccc2)CC1)C1CCCN(S(=O)(=O)c2cccc3nonc23)C1` (stereo not drawn), -55.9%. In the case of `CCOC(=O)N1CCC(NCCNC(=O)c2ccc(F)cc2)CC1.Cl`, the “hERG current change (%, negative = inhibition) at 10uM” value is -25.2%. For `CC(=O)Nc1scc(-c2ccccc2)[n+]1-c1ccc(C)cc1.[Br-]`, the “hERG current change (%, negative = inhibition) at 10uM” value turned out to be 1.06%. In the case of `CC(NCc1ccc(OCc2ccc(Cl)cc2)cc1)C(O)c1ccccc1.Cl` (stereo not drawn), the “hERG current change (%, negative = inhibition) at 10uM” value is on record as -62.5%. For the molecule `O=C(NC(=S)Nc1ccccc1C(=O)O)c1ccc(-c2ccc(Br)cc2)o1`, the “hERG current change (%, negative = inhibition) at 10uM” value is reported as 28.3%. In the case of `CC(=O)N1N=C(c2ccccc2)CC1c1cccc([N+](=O)[O-])c1` (stereo not drawn) it was -27.3%. In the case of `CCC1(CC)C(=O)C2=C3C1[C@H](C(=O)OC)C=C(C(=O)OC)C[C@H]3[C@H]1C(=O)NC(=O)[C@H]1[C@H]2C` (stereo partly drawn) it was 3.57%; in that of `Cc1cccc(N2CN=c3s/c(=C\c4ccccn4)c(=O)n3C2)c1`, -1.21%.

As for `OCC1(Cc2ccccc2)CCN(Cc2ccccn2)CC1`, the “hERG current change (%, negative = inhibition) at 10uM” value is -9.51%. In the case of `O=C1NC(=O)C(CCc2ccncc2)(CCc2ccncc2)C(=O)N1CCc1ccccc1` it was -71.7%. In the case of `CCn1nc(C)c(Br)c1C(=O)Sc1ccccc1Cl` it was 21.2%; in that of `O=C(NCc1ccco1)c1csc(Nc2ccccc2Cl)n1`, -63.1%. In the case of `Cc1ccc(-c2nc(CN(C)C)cc(CN(C)C)c2O)cc1.Cl` it was -14.6%; in that of `Cc1nn(CC(=O)NCC(C)c2ccccc2)c(=O)c2cc3occc3n12` (stereo not drawn), -3.5%; in that of `N/C(=N\OC(=O)/C=C/c1ccccc1)c1ccccc1`, 3.82%. On to `CCN1CCN(c2ccc([N+](=O)[O-])cc2C=C2C(=O)NC(=O)NC2=O)CC1`, for which the “hERG current change (%, negative = inhibition) at 10uM” value is on record as -66.3%. The figure for `CCN(CC1CCCN(CCc2cccc(OC)c2)C1)C(=O)c1ccc(COC)o1` (stereo not drawn) is -71%; for `Cc1ccc(C(=O)N2CCN(c3ncnc4c(-c5ccccc5)nsc34)CC2)cc1` it is 18.1%; for `OCCC1CN(CCCn2cccn2)CCN1Cc1ccccc1` (stereo not drawn) it is -8.62%. As to `COc1cc2c(cc1OC)CN(CCC(C)c1ccc(Cl)cc1)CC2.O=C(O)/C=C\C(=O)O` (stereo not drawn), the “hERG current change (%, negative = inhibition) at 10uM” value was -72.1%. In the case of `CC(C)C(c1nnnn1Cc1ccc(F)cc1)N1CCSCC1` (stereo not drawn) it was -20.7%; in that of `Cc1c(C(=O)N2CCN(c3ccc(F)cc3)CC2)sc2nc(-c3ccccc3)cn12`, -13.4%. As for `CCc1cc(=O)oc2cc(OCC(=O)N3C[C@H]4C[C@@H](C3)c3cccc(=O)n3C4)c(Cl)cc12`, the “hERG current change (%, negative = inhibition) at 10uM” value came out at -3.61%. In the case of `c1ccc(-n2ncc3c(N4CCCC4)ncnc32)cc1` it was -8.17%; in that of `O=C(O)CCC(=O)N1CCOc2ccc(Cl)cc21`, 2.92%; in that of `COc1ccccc1N1CCN(S(=O)(=O)c2ccc3c(c2)oc(=O)n3C)CC1`, 26%. For `O=c1c2ccccc2nc(/C=C/c2ccc(Br)cc2)n1CCO`, the “hERG current change (%, negative = inhibition) at 10uM” value was 2.81%. For `CC1(C)CC(=O)C=C(NCCN2CCN(C(=O)Nc3ccc(Cl)c(Cl)c3)CC2)C1`, the “hERG current change (%, negative = inhibition) at 10uM” value worked out at -24%.

As for `CCC(=O)N1CCc2cc(S(=O)(=O)N3CCc4ccccc43)ccc21`, the “hERG current change (%, negative = inhibition) at 10uM” value is recorded as 2.61%. Regarding `COc1ccccc1NC(=O)N(CCN(C)C)Cc1cc2cc(C)ccc2[nH]c1=O`, the “hERG current change (%, negative = inhibition) at 10uM” value is recorded as -50.2%. With `Cc1ccc(-n2c(=O)[nH]cc(C(=O)Nc3ccc4c(c3)OCCO4)c2=O)cc1C`, the “hERG current change (%, negative = inhibition) at 10uM” value is listed as -5.33%.

Take `COc1ccc(-c2ccc(-c3noc(-c4ccccc4C)n3)c(OC)n2)cc1`: the “hERG current change (%, negative = inhibition) at 10uM” value was 6.35%. In the case of `O=C(NCCCn1ccnc1)c1ccc(Br)c(S(=O)(=O)N2CCOCC2)c1` it was -7.41%; in that of `COc1cc(OC)cc(OC(=O)C2CCN(C(=O)c3ccc(F)cc3)CC2)c1`, -7.47%. For `COc1ccc(-n2nc(C(=O)NCC(=O)N3CCN(c4ccccc4OC)CC3)c3ccccc3c2=O)c(OC)c1`, the “hERG current change (%, negative = inhibition) at 10uM” value is -18.4%. The figure for `COc1ccccc1NC(=S)N1CCC(C(=O)c2ccc(F)cc2)CC1` is -22.7%.

With `CC(CN1CCOCC1)C(=O)c1ccccc1.Cl` (stereo not drawn), the “hERG current change (%, negative = inhibition) at 10uM” value is listed as 8.47%. For `C[C@H](C(=O)NCc1ccccc1)C(=O)c1ccccc1`, the “hERG current change (%, negative = inhibition) at 10uM” value is 18%. In the case of `OCCCNc1nccc(-c2cc(Nc3cccc(Cl)c3)ncn2)n1` it was 9.69%; in that of `CCOC(=O)c1c(-c2ccc(C)o2)csc1NC(=O)COC(=O)c1cccs1`, -12%; in that of `CC(C)c1cc(N2CCN(C(=O)c3ccco3)CC2)n2c(nc3ccccc32)c1C#N`, -34.1%. As for `COc1ccc(N2CCN(C(=O)c3oc4ccccc4c3NC(=O)Cc3ccc(OC)c(OC)c3)CC2)cc1`, the “hERG current change (%, negative = inhibition) at 10uM” value is -28.7%.
